Test results published in PubChem BioAssay.

test system: Noggin (protein binding on small-molecule microarray); assay: Noggin binders on small-molecule microarray, primary screen, biochemical, 635/667 nm fluorescence (AID 1095); details: 635 nm fluorescence, higher = more signal;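 note: score merges 667 nm feature fluorescence with signal to noise over triplicate slides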

Point of comparison: `O=C1OCCC=C[C@H]2OC34C=CCN(c5ccc6ccccc6c5)C(=O)[C@H]3N(CCCCCO)C(=O)[C@@H]4C12` (stereo not given in full), composite z-score -0.586. Against it:
- CCCCCCc1nc(CCCc2cc3c(c(CCCCCC)n2)[Si](C(C)C)(C(C)C)OC3)cc2c1[Si](C(C)C)(C(C)C)OC2 — higher, 0.257
- COc1cccc(C(=O)O[C@H]2CC[C@]3(C)C4=C(CCC3C2(C)C)[C@]2(C)CC[C@H]([C@H](C)CCCC(C)C)[C@@]2(C)CC4)c1 (stereo not given in full) — higher, 0.383
- O=C1N(CCS(=O)(=O)c2ccccc2)Cc2ccccc2C[C@]12N=C(c1ccc(OCCCO)cc1)O[C@@H]2c1ccccc1 — higher, 1.2
- O=C1C2C=CC(C(O)c3cccs3)N(Nc3ccccc3F)C2C(=O)N1c1ccccc1 (stereo not given) — higher, -0.226
- COc1ccc(NN2C(C(O)c3ccc(OC)c(OCc4ccccc4)c3)C=CC3C(=O)N(C4CCCCC4)C(=O)C32)cc1 (stereo not given) — higher, 0.181
- CCOc1cc(C(O)C2C=CC3C(=O)N(c4ccccc4)C(=O)C3N2Nc2ccc([N+](=O)[O-])cc2)ccc1O (stereo not given) — higher, 0.0883
- COCCOC(=O)N1C(=O)[C@@]2(c3cc(C#CCNC(N)=O)ccc31)[C@H](C(=O)N1CCN(c3ncccn3)CC1)[C@H]1C(=O)O[C@H](c3ccccc3)[C@H](c3ccccc3)N1[C@@H]2c1ccccc1OCCO — higher, 0.808
- C=CC[C@]1(C(=O)N2CCOCC2)N=C(c2ccc(OCCCO)cc2)O[C@H]1c1ccccc1 — higher, -0.243
- CCOC(=O)C1=CC[C@@H](c2ccccc2)N(S(=O)(=O)c2ccc(C)cc2)[C@H]1C(=O)OCC — higher, 0.0818
- CC=CC(O)C1C=CC2C(=O)N(c3ccccc3)C(=O)C2N1Nc1ccc(C(C)C)cc1 (stereo not given) — higher, 0.321
- CCOC(=O)C[C@H]1[C@H](OC(=O)c2ccc(C(=O)c3ccccc3)cc2)[C@@H](NC(=O)C2CCCCC2)c2cc(OCCCO)ccc2N1C(=O)c1ccccc1 — higher, 0.45
- [N-]=[N+]=Nc1ccccc1[C@@H]1OC(c2ccc(OCCCO)cc2)=N[C@]1(CCS(=O)(=O)c1ccccc1)C(=O)N1CCOCC1 — higher, 0.417
- NC(=O)NCC#Cc1ccc2c(c1)[C@]1(C(=O)N2)[C@H](C(=O)N2CCCCCCC2)[C@H]2C(=O)O[C@H](c3ccccc3)[C@H](c3ccccc3)N2[C@@H]1c1ccc(OCCO)cc1 — higher, 1.47
- O=C(NCc1ccccc1)[C@]1(CCS(=O)(=O)c2ccccc2)N=C(c2ccc(OCCCO)cc2)O[C@@H]1c1ccccc1 — higher, 0.204
- C=C(C(=O)CC[C@H](OC(C)=O)c1ccc(OCCO)cc1)C(C)C — higher, 1.22
- CCCCCN1CC=CC23O[C@@H]4/C=C\CCC(C)OC(=O)C4[C@H]2C(=O)N(CCCCCO)[C@@H]3C1=O (stereo not given in full) — higher, -0.0687
- O=C1[C@]2(CO)C=C(Br)[C@@H](C[C@@H]2c2ccccc2)[C@@]12CO2 — higher, 0.0401
- CC(C)C(O)C1C=CC2C(=O)N(c3ccccc3)C(=O)C2N1Nc1ccc(C#N)cc1 (stereo not given) — higher, -0.388
- O=C(CS)NCCCCCCNC(=O)[C@H]1C[C@H]2C(=O)N3CCC[C@H]3C(=O)N2[C@H]1c1cccc(OCCO)c1 — higher, 0.858
- COCC(=C=CC[C@H](O)c1ccc(OCCO)cc1)C[C@H](O)c1cc(Cl)cc(Cl)c1O — higher, 1.86
- CN1CCC(CCCO)=CC1c1ccc(CN2CCCC2)cc1 (stereo not given) — higher, 1.72
- COCCOC(=O)N1C(=O)[C@@]2(c3cc(C#CCC(C(=O)OC)C(=O)OC)ccc31)[C@H](c1ccccc1OCCO)N1[C@H](c3ccccc3)[C@H](c3ccccc3)OC(=O)[C@H]1[C@@H]2C(=O)N1CCc2cc(OC)c(OC)cc2C1 — higher, 1.64
- COc1ccc(CCNC(=O)[C@@]2(c3ccc([N+](=O)[O-])cc3)CC(=O)N(CC34CC5CC(CC(C5)C3)C4)[C@@H]2c2ccc(CO)cc2)cc1 — higher, 0.71
- Cc1ccccc1C(O)C1C=CC2C(=O)N(C)C(=O)C2N1Nc1ccccc1 (stereo not given) — lower, -0.657
- O=C1c2ccccc2[C@@]2(Cc3ccccc3N(Cc3ccccc3)C2=O)[C@H](c2ccc(CO)cc2)N1C1CCCCC1 — higher, 0.61
- O=C1O[C@H](c2ccccc2)[C@H](c2ccccc2)N2[C@H]1[C@@H](C(=O)Nc1nc3ccccc3s1)[C@]1(C(=O)Nc3ccccc31)[C@H]2c1ccc(O)cc1 — higher, 1.24
- C=C[C@@H](COC(C)=O)N(Cc1ccc([N+](=O)[O-])cc1)S(=O)(=O)c1ccc(Br)cc1 — higher, -0.0608
- CC(C)N1C(=O)c2ccccc2[C@@H](C(=O)NCCCN(C)C)[C@@H]1c1ccc(CO)cc1 — lower, -0.879
- CC(C)c1ccc(NN2C(C(O)c3cccc(O)c3)C=CC3C(=O)N(c4ccccc4)C(=O)C32)cc1 (stereo not given) — higher, 0.527
- CCOC(=O)C[C@H]1[C@H](OC(=O)Cc2ccc3c(c2)OCO3)[C@@H](NC(=O)C2CCCCC2)c2cc(OCCCO)ccc2N1C(=O)Cc1ccc(OC)cc1 — higher, 0.509
- COCCOC(=O)N1C(=O)[C@@]2(c3cc(C#CCC(C(=O)OC)C(=O)OC)ccc31)[C@H](C(=O)N1CCN(c3ncccn3)CC1)[C@H]1C(=O)O[C@H](c3ccccc3)[C@H](c3ccccc3)N1[C@@H]2c1ccc(OCCO)cc1 — higher, 0.668
- COc1ccc(C#Cc2ccc3c(c2)[C@]2(C(=O)N3)[C@H](c3ccc(O)cc3)N3[C@H](c4ccccc4)[C@H](c4ccccc4)OC(=O)[C@H]3[C@@H]2C(=O)N2CCCCCCC2)cc1 — higher, 1.86
- O=C1OCC=C[C@H]2OC34C=CCN(c5ccc(Cl)cc5)C(=O)[C@H]3N(CCCCCCO)C(=O)[C@@H]4[C@@H]12 (stereo not given in full) — lower, -1.51
- O=C1O[C@H](c2ccccc2)[C@H](c2ccccc2)N2[C@H]1[C@@H](C(=O)N1CCN(c3ncccn3)CC1)[C@]1(C(=O)Nc3ccccc31)[C@H]2c1ccc(OCCO)cc1 — higher, 1.88
